Screening results deposited in PubChem BioAssay by National Center for Advancing Translational Sciences (NCATS).
KCNH2 3.1 block – KCNH2 3.1 (human) potassium channel inhibition; U2OS KCNH2 3.1, thallium flux FluxOr; active compounds read low; 340,000 compounds, 0.95% hits; activity change, % (tested at about 1.8 µM);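 active means maximum activity change below -70%; inconclusive means maximum activity change from -70% to -50%; inactive means maximum activity change above -50%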;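 further: thallium influx rate constant from kinetic fluorescence after stimulation buffer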
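FluxOr-based Tl+ influx in U2OS cells transduced with KCNH2 3.1 virus; rate constants normalized to DMSO controls.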
TRPML1 ag – agonists of human TRPML1 channel | activation, % (test concentration not listed) | 410,000 compounds, 0.12% hits | TRPML1-expressing cells, Ca2+ dye fluorescence, FDSS | AID 624414 | Q9GZU1; in the data active means activation above about 50%; inconclusive means mostly about 30% to 49%
Target sequence (Q9GZU1 whole entry, looked up): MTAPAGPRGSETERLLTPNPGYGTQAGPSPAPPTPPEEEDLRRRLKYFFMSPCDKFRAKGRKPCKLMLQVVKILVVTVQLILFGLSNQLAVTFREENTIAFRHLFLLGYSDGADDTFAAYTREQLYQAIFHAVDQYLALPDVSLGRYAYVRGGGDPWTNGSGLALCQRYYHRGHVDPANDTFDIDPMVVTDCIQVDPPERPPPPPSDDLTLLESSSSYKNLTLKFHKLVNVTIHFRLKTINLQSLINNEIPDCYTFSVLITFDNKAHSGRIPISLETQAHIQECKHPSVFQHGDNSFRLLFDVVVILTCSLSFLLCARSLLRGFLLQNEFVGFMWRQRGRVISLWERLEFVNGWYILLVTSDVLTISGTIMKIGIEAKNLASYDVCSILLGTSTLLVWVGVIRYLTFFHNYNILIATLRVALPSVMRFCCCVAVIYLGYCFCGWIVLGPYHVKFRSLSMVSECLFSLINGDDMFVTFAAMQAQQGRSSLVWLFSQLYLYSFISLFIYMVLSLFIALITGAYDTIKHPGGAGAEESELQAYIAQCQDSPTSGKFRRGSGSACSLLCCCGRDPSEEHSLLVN
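TRPML1-DL cells, Tet-induced overnight (~16 h, 37 degrees C), loaded 45-90 min at room temperature with Ca8 no-wash calcium dye plus quencher. FDSS fluorescence: 10 s baseline, compound pin-transfer, 110 s agonist read, then EC80 54-4 (4uM final) and 110 s antagonist read.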
TRPML1 blocker – inhibitors of human TRPML1 channel | activity change, negative = inhibition, % (concentration not given with the values) | 390,000 compounds, 0.02% hits | Q9GZU1 | TRPML1-inducible cells, Ca2+ dye fluorescence, FDSS; active compounds read low; inhibition of EC80 agonist-evoked calcium signal; in the data active means activity change below about -50%; inconclusive means between about -30% and that limit;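 further: stimulus is agonist 54-4 at its EC80 concentration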
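Calcium fluorescence in TRPML1-DL cells induced overnight with Tet: a 110 s read after compound pin addition, then a 110 s antagonist read after challenge with 54-4 at 4 uM final (EC80).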
KCNH2 WT inh – inhibitors of human wildtype KCNH2 potassium channel | U2OS, BacMam KCNH2, thallium flux FluxOr; active compounds read low | activity change, % at 1.84 µM | 340,000 compounds, 0.37% hits | AID 720551 | Q12809;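 active means maximum activity change below -70%; inconclusive means maximum activity change between -70% and -50%; inactive means maximum activity change above -50%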
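U2OS cells were transduced with wild-type KCNH2 virus (2.03 x 10^8 / mL) for 4 h at room temperature, then cultured overnight at 37 C. Thallium flux was read with FluxOr dye. Rate constants were normalized to DMSO controls.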
TRPV1 PAM – enhances activation of the human vanilloid receptor TRPV1; TRPV1-expressing cells, Fluo-8 calcium influx, capsaicin EC20 potentiation; potentiation, % at 8.33 µM; 320,000 compounds, 0.02% hits; AID 540277; in the data active means potentiation above about 80%; inconclusive means between about 30% and that limit
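Cells expressing TRPV1 were dye-loaded with Fluo-8 and read kinetically: 10 s baseline, 3 min after compound (agonist portion), then 2 min after EC20 capsaicin (allosteric enhancer portion). Calcium-bound dye fluorescence at 480/520 nm.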
TRPV1 ag – activates the human vanilloid receptor TRPV1. Q8NER1. TRPV1-expressing cells, Fluo-8 calcium influx, agonist mode. activation, % at 8.33 µM. 320,000 compounds, 0.19% hits. AID 540275; in the data active means activation above about 80%; inconclusive means between about 30% and that limit
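Cells expressing TRPV1 were dye-loaded with Fluo-8 and read kinetically: 10 s baseline, 3 min after compound (agonist portion), then 2 min after EC20 capsaicin (allosteric enhancer portion). Calcium-bound dye fluorescence at 480/520 nm.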
Numbers stand for hits; - = inactive; ? = inconclusive; . = no result given. Most compounds without a hit are left out; they make up all but 1.3% or so of the library.

SMILES | KCNH2 3.1 block | TRPML1 ag | TRPML1 blocker | KCNH2 WT inh | TRPV1 PAM | TRPV1 ag
COc1ccc(CCNC(=O)C2CCCN(c3nc4c(C)cc(C)cc4s3)C2)cc1OC (configuration not stated) | . | - | - | . | . | .
COc1cc(C2OC(=O)c3c2ccc(OC)c3OC)ccc1O (configuration not stated) | . | . | . | . | - | -
Cc1ccc(CNC(=O)c2cc3c(=O)n4ccccc4nc3n(Cc3ccco3)c2=N)cc1 | - | - | - | - | - | -
Cc1ccc(-n2cc(CNCCn3nc(C)cc3C)c(-c3ccc(F)cc3)n2)cc1 | -79.1 | - | - | - | - | -
N#CC1=C(N)OC2=C(CC/C2=C\c2ccccc2Cl)C1c1ccccc1Cl (configuration not stated) | - | - | - | - | - | -
O=C(c1cc(-c2ccc(Br)cc2)on1)N1CCOCC1 | - | - | - | - | - | 99.2
COc1ccc(CN2CCC(C(=O)c3cccc(Cl)c3)CC2)cc1 | -107.6 | - | - | ? | - | -
Cc1cccc(N2C(=O)c3cccc4cccc(c34)C2=O)c1 | - | . | . | - | - | -
Cc1ccc(/C=C2\SC(=S)N(CCCC(=O)Nc3ccc(O)cc3)C2=O)cc1 | - | - | - | - | - | -
CC(C)C[C@H]1CN=C(Nc2ccccc2)N1CC1CCC(C)CC1 (some centres not stated) | -83 | - | - | - | - | -
CCCCCCSc1cc(-c2nc3cc(C)ccn3c2NCCCC)ccc1OC | -110.6 | - | - | -80.3 | - | ?
CCc1ccccc1NC(=O)Cn1cc2c(n1)CCC(C)C2 (configuration not stated) | . | - | - | . | . | .
CCC(=O)Nc1cc(C(=O)O)ccc1Sc1ccccc1 | -116.2 | - | - | - | - | -
CC(C)(C)c1ccc(C(=O)Nc2cccc(-n3cnnn3)c2)cc1 | - | - | - | - | - | 80.2
CC(=O)N1CCOc2ccc(S(=O)(=O)N3CCC(C)CC3)cc21 | - | - | -59 | - | - | -
CC(C)Oc1ccc(CNC(=O)C2CCN(C(=O)N3CCOc4ccc(Cl)cc43)CC2)cc1 | . | - | - | . | . | .
COc1cccc(CN2CCN(C(=S)NCc3ccc(Cl)cc3)CC2)c1 | -75 | - | - | - | - | ?
CCOC(=O)c1c(C)oc2nc(C)nc(NCCCN3CCN(c4cccc(C)c4)C(C)C3)c12 (configuration not stated) | . | - | ? | . | . | .
Clc1ccc(C2[C@H]3CN(CC4CCCCC4)[C@H](c4ccccc4)C34CC2(c2ccccc2)C4)cn1 (some centres not stated) | -209.6 | - | - | - | ? | -
COc1ccc2nc(NC(=O)c3ccc(F)cc3)sc2c1 | - | - | - | - | - | ?
CCCCCCCNC(=O)C1(CC2CC(c3ccc(Cl)cc3)=NO2)CCN(C(=O)c2ccccc2)CC1 (configuration not stated) | . | - | - | . | - | -
O=C(/C=C/c1c(F)cccc1Cl)Nc1cccnc1 | - | . | . | - | - | ?
Cc1ccc(C(=O)CC(=O)c2ccc(C(C)(C)C)cc2)cc1 | -102 | - | - | - | - | -
COc1ccc(NC(=O)c2c(NCc3ccc(C)o3)sc3c2CCCCC3)c(OC)c1 | . | - | - | . | . | .
CC(C)(C)n1ncc2c(=O)n(Cc3cccc(C#N)c3)cnc21 | . | - | - | . | . | .
SMILES | KCNH2 3.1 block | TRPML1 ag | TRPML1 blocker | KCNH2 WT inh | TRPV1 PAM | TRPV1 ag
CCOC(=O)c1ccc(NC(=O)CSc2cc(-c3ccccc3)nc(C)n2)cc1 | . | - | - | . | . | .
CC1C(=O)N(Cc2ccc([N+](=O)[O-])cc2)c2ccccc2N1C(=O)c1c(F)cccc1F (configuration not stated) | - | - | - | -79 | - | -
O=C(O)CCn1cnc2onc(-c3ccccc3Cl)c2c1=O | . | - | - | . | . | .
CC(=O)Nc1sc(/C(C#N)=C\c2cccc(Cl)c2)nc1-c1ccc(C)cc1 | -70 | 77 | - | - | - | ?
CN(CC(=O)O)c1ccc(C=O)cc1 | . | - | . | . | . | .
Cc1ccc(CNC(=O)c2cc3c(=O)n4ccccc4nc3n(CC3CCCO3)c2=N)cc1 (configuration not stated) | -70.8 | - | - | - | - | -
COc1ccccc1Cc1nc2ccccc2nc1SCC(=O)N1CCN(c2ccccc2)CC1 | . | - | - | . | . | .
Cc1ccc2nc(N/N=C\c3ccc([N+](=O)[O-])o3)nc(-c3ccccc3)c2c1 | -97 | - | - | - | - | -
COc1ccc(N2CCN(c3cc(C)c4ccc(O)cc4n3)CC2)cc1 | - | - | - | - | - | -
Cc1sc2nc(COC(=O)c3cccc(OC(F)F)c3)[nH]c(=O)c2c1C | - | - | - | -92 | - | -
COC(=O)c1scc(-c2ccc(C)cc2)c1S(=O)(=O)N1CCN(c2cccc(OC)c2)CC1 | . | - | - | . | . | .
CC(C)CCN1C(=O)c2cccc3c(N)ccc(c23)C1=O | - | 89 | - | - | . | .
COc1ccc(-c2nc3ccccc3n2Cc2ccc(Cl)cc2)cc1 | . | - | - | . | . | .
Cc1ccccc1C(=O)Nc1ccnn1C1CCN(CC2CC=CCC2)CC1 (configuration not stated) | - | - | - | - | - | -
CC1CCC(CN2C(Nc3ccccc3)=NC[C@@H]2Cc2ccccc2)CC1 (some centres not stated) | -91 | - | - | - | . | .
O=C(Nc1ccnn1C1CCN(Cc2ccccc2)CC1)c1ccccc1Cl | -90 | - | - | - | - | -
CCc1ccc(CNc2ccc3c(c2)ncn3C(C)(C)C)cc1 | . | - | - | . | - | -
COc1ccc(NC(=O)CSc2nc(=O)n(CCN3CCOCC3)c3c2CCCC3)c(OC)c1 | -119.6 | - | - | - | - | -
O=C(Nc1ccc(OC(F)F)cc1)c1nc(SCc2ccccc2F)ncc1Cl | . | - | . | . | . | .
COc1ccc(C(=O)C2CCCN(Cc3cc(Cl)ccc3O)C2)c(OC)c1 (configuration not stated) | -74 | - | - | - | - | -
O=C(NCCc1ccccc1)C(c1ccccc1F)N(C(=O)c1csnn1)C1CC1 (configuration not stated) | -86 | - | - | - | - | -
O=C(Cn1cc(C(=O)c2ccncc2)c(=O)c2cc(F)ccc21)Nc1ccc(Cl)cc1 | . | - | - | . | . | .
CCc1ccccc1NC(=O)c1sc(-n2nc(C)c(Cc3ccccc3)c2C)nc1C | . | - | - | . | . | .
O=C(Cn1nnc(-c2ccccc2F)n1)N1CCCCC1 | -133.8 | - | - | - | - | -
COC(=O)c1cccc(NC(=O)c2ccc3c(c2)C(=O)N(C(C)(C)C)C3=O)c1 | - | - | - | - | - | 107
O=C1c2ccccc2C(=O)N1CCCc1nc(-c2ccccn2)no1 | -100.3 | - | - | - | - | -
c1ccc(COc2ncnc3c2ncn3CCCNCC(c2ccccc2)c2ccccc2)cc1 | -72 | . | . | - | . | .
Cc1ccccc1C(=O)Nc1nnc(-c2ccc(C(C)(C)C)cc2)s1 | - | - | - | - | 83 | -
COc1ccc(-c2c(-c3cc(OC)cc(OC)c3)n(C)c3ccc(Br)cc23)cc1 | . | - | - | . | - | -
